Results filed as inconclusive are left out. Unmarked numbers belong to inactive results. Calls come from the whole dose curve; as a rule, active = well fitted cell-killing curve with a large enough effect; inconclusive = small, poorly fitted or top-dose-only effect, or effect the other way; inactive = flat fitted curve, though single readings scatter. *1 amine or outer side, *2 acyl side, *3 side chain or, on linkers, in order; H or OH if unused. Where a SMILES comes first, the peptide text is derived from it. [ ]: non-standard residue; d: D form. X4 = CC(C)=CCc1cc(C(O)C(N[*:1])C(=O)[*:2])ccc1O
% is set by controls: 0 for no effect and ±100 for the full control effect.

The subject of one assay is PA-1. Description: Primary qHTS to identify gynecologic anti-cancer compounds using libraries of approved drugs and bioactive compounds (AID 1345084). Note: nearly all actives have a fitted effect of over 55% in size. Particulars: Gynecologic cancer cell panel viability, ATPlite luminescence, 48 h; series mostly up to 57.5 µM; activity change, negative = cytotoxicity: at the top concentration. Summed up:
(§1)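 ATP-based viability (ATPlite), 1,000 cells/well, 16 h pre-incubation, 48 h compound at 37 C, 5% CO2, 15 min RT before read.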
In the case of `CCN(Cc1cccnc1)C(=O)CN(c1ccc(OC)nc1)S(=O)(=O)c1ccccc1C`, the “activity change, negative = cytotoxicity” value was 13.3%.

Consider `COc1ccc(CN2C(=O)C(=O)c3cc(S(=O)(=O)N4CCC[C@H]4COc4cccnc4)ccc32)cc1`, for which the “activity change, negative = cytotoxicity” value was 3.09%.

`CC1=CC(=O)[C@]2(O[C@@H]3O[C@@H](C)[C@H](O)[C@@H](O)[C@H]3OC(=O)/C=C/c3ccccc3)C=CO[C@@H](O[C@@H]3O[C@H](CO)[C@@H](O)[C@H](O)[C@H]3O)[C@H]12`: the “activity change, negative = cytotoxicity” value was -7.78% [at 25.3 µM].

For the compound `O=C(O)c1ccccc1NC(=O)N1CCC(c2ccccc2C(F)(F)F)CC1`, the “activity change, negative = cytotoxicity” value is -3.47%.

`Nc1nc2c(ncn2[C@@H]2O[C@H](CO)[C@@H](O)[C@H]2O)c(=O)[nH]1`: the “activity change, negative = cytotoxicity” value was 18.6%.

Turning to `C/C1=C\C[C@]2(C)C(=O)C(O)=C([C@H](C)CO)[C@H]2C/C=C(\C)[C@@H](O)CC/C(C)=C/CC1`, the “activity change, negative = cytotoxicity” value is 0.77% [at 38.5 µM].

For `C[C@]12C[C@@H](O)[C@@H]3C[C@@]1(O[C@@H]1O[C@H](CO)[C@@H](O)[C@H](O)[C@H]1O)[C@]3(COC(=O)c1ccccc1)C(=O)O2`, the “activity change, negative = cytotoxicity” value was 8.95% [at 25.3 µM].

The next assay deals with SKOV3. The description is as above. As to conditions: Gynecologic cancer cell panel viability, ATPlite luminescence, 48 h; series mostly up to 57.5 µM; activity change, negative = cytotoxicity: at the top concentration. Summed up: as §1
`O=C(OC1C=C(CO)C2C(OC3OC(CO)C(O)C(O)C3O)OC=CC12)c1ccc(O)cc1` (stereo not given): the “activity change, negative = cytotoxicity” value was 9.92% [at 25.3 µM].

For `CC1(C)CC[C@]2(C(=O)OC3OC(CO)C(O)C(O)C3O)CC[C@]3(C)C(=CCC4[C@@]5(C)CC[C@H](OC6OC(C(=O)O)C(O)C(OC7OC(CO)C(O)C(O)C7O)C6O)C(C)(C)C5CC[C@]43C)C2C1` (stereo not given in full), the activity change, negative = cytotoxicity is -1.26% [at 11.6 µM].

For the compound `CC(C)=CCc1cc(C(O)C2NC(=O)CNC(=O)C(Cc3c[nH]c4ccccc34)NC(=O)C3CCCN3C(=O)CNC(=O)C(C(C)C)NC(=O)CNC2=O)ccc1O` (stereo not given) (cyclo(G[X4]GVGPW); configuration not given here), the activity change, negative = cytotoxicity was 0% [at 11.6 µM].

Consider `CC12CCC(OC3OC(CO)C(O)C(OC4OC(CO)C(O)C(O)C4O)C3O)CC1=CCC1C2CCC2(C)/C(=C3/COC(=O)C3)CCC12O` (stereo not given), for which the “activity change, negative = cytotoxicity” value is -10.6% [at 25.3 µM].

As for `C/C1=C\[C@H]2OC(=O)[C@@H](C)[C@@H]2CC/C(C(=O)O)=C/CC1`, the “activity change, negative = cytotoxicity” value is -2.49%.

For `CC12CCC(OC3OC(CO)C(O)C(OC4OC(CO)C(O)C(O)C4O)C3O)CC1CCC1C2CCC2(C)/C(=C3/COC(=O)C3)CCC12O` (stereo not given), the “activity change, negative = cytotoxicity” value was 23.5% [at 25.3 µM].

For the compound `CC1(C)CCC[C@@]2(C)C1[C@H](OC(=O)/C=C/C=C/C(=O)O)C=C1COC(=O)[C@@]12O` (stereo not given in full), the “activity change, negative = cytotoxicity” value was -3.06% [at 38.5 µM].

As for `CO/N=C(/C(=O)N[C@@H]1C(=O)N2C(C(=O)O)=C(Cn3ccc(=N)n3CCO)CS[C@H]12)c1csc(N)n1`, the “activity change, negative = cytotoxicity” value is 28.4%.

As for `CC(C)=CCC[C@](C)(O)[C@H]1CC[C@]2(C)[C@@H]1[C@H](O)CC1[C@@]3(C)CC[C@H](O)C(C)(C)[C@@H]3[C@@H](O[C@@H]3O[C@H](CO)[C@@H](O)[C@H](O)[C@H]3O[C@@H]3O[C@H](CO)[C@@H](O)[C@H](O)[C@H]3O)C[C@]12C` (stereo not given in full), the “activity change, negative = cytotoxicity” value is -0.458% [at 25.3 µM].

Take `C[C@@H]1O[C@@H](O[C@H]2[C@H](OC(=O)[C@]34CCC(C)(C)C[C@H]3C3=CCC5[C@@]6(C)C[C@H](O)[C@H](O[C@@H]7O[C@H](CO)[C@@H](O)[C@H](O)[C@H]7O)[C@@](C)(CO)C6[C@H](O)C[C@@]5(C)[C@]3(C)CC4)OC[C@H](O)[C@@H]2O)[C@H](O)[C@H](O)[C@H]1O[C@@H]1OC[C@@H](O)[C@H](O[C@@H]2OC[C@](O)(CO)[C@H]2O)[C@H]1O` (stereo not given in full): the activity change, negative = cytotoxicity is 1.77% [at 6.55 µM].

As for `CC(=O)OC1C(O)CC2(C)C(CCC(C)C23Cc2c(O)cc(CO)c(C=O)c2O3)C1(C)C` (stereo not given), the “activity change, negative = cytotoxicity” value is 13.8% [at 25.3 µM].

In the case of `CC1(C)CCCC2(C)C(C(=O)O)=CCC12` (stereo not given), the “activity change, negative = cytotoxicity” value was 4.37%.

Consider `CCC(C)/C=C(C)/C=C/c1cc2c(cn1)C(=O)C(C)(OC(C)=O)C(O)=C2Cl` (stereo not given), for which the “activity change, negative = cytotoxicity” value was 18.1% [at 38.5 µM].

As to `CC(O)/C=C/C1(O)C(C)C(O[C@@H]2O[C@H](CO)[C@@H](O)[C@H](O)[C@H]2O)C(O)CC1(C)C` (stereo not given in full), the “activity change, negative = cytotoxicity” value was -16% [at 25.3 µM].

Turning to `COC(=O)C12CCC(C)C(C)C1C1=CCC3C4(C)CCC(OC(C)=O)C(C)(C)C4CCC3(C)C1(C)CC2` (stereo not given), the “activity change, negative = cytotoxicity” value is -11.4% [at 25.3 µM].

On to `O=C1CCC(=O)N(O)CCCCCNC(=O)CCC(=O)N(O)CCOCCNC(=O)CCC(=O)N(O)CCCCCN1`, for which the “activity change, negative = cytotoxicity” value is 15.6% [at 25.3 µM].

As to `CCc1ccc(Cc2ccc3c(c2)[C@]2(OC3)O[C@H](CO)[C@@H](O)[C@H](O)[C@H]2O)cc1`, the “activity change, negative = cytotoxicity” value is 19%.

As to `C=C(C(=O)O)C1CCC2(C)CCC(O)C(=C)C2C1` (stereo not given), the “activity change, negative = cytotoxicity” value was 6.13%.

For `C=C(C)C1CCC2(C(=O)O[C@@H]3O[C@H](CO[C@@H]4O[C@H](CO)[C@@H](O)[C@H](O)[C@H]4O)[C@@H](O)[C@H](O[C@@H]4O[C@@H](C)[C@H](O)[C@@H](O)[C@H]4O)[C@H]3O)CCC3(C(=O)O)C(CCC4C5(C)CCC(O)C(C)(C)C5CCC43C)C12` (stereo not given in full), the activity change, negative = cytotoxicity was -5.29% [at 11.6 µM].

Consider `CC(NC(=O)C(O)C(C)C)C(=O)NC1C(=O)N(C)CCc2ccccc21` (stereo not given), for which the “activity change, negative = cytotoxicity” value is -13.2%.

For `Nc1nc2c(ncn2[C@@H]2O[C@H](CO)[C@@H](O)[C@H]2O)c(=O)[nH]1`, the “activity change, negative = cytotoxicity” value was 21%.

Take `C/C1=C\C[C@]2(C)C(=O)C(O)=C([C@H](C)CO)[C@H]2C/C=C(\C)[C@@H](O)CC/C(C)=C/CC1`: the “activity change, negative = cytotoxicity” value is -2.08% [at 38.5 µM].

Turning to `C[C@]12C[C@@H](O)[C@@H]3C[C@@]1(O[C@@H]1O[C@H](CO)[C@@H](O)[C@H](O)[C@H]1O)[C@]3(COC(=O)c1ccccc1)C(=O)O2`, the “activity change, negative = cytotoxicity” value is -0.327% [at 25.3 µM].

These data come from PubChem BioAssay (NCATS).
